Assay outcomes from PubChem BioAssay.
Sampled rows, rich in hits. Any-hit rate of the full collection: about 19%.
Giardia kill – Small Molecules that selectively kill Giardia lamblia: qHTS | Giardia lamblia trophozoite viability | activity change, % at 7.66 µM, hits read low | 340,000 compounds, 0.15% hits; in the data active means activity change below about -80%; inconclusive means between about -30% and that limit;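 further: parasites exposed to compound for two days anaerobically before the ATP read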
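Trophozoite viability was measured as ATP-dependent luminescence, read 15-30 min after reagent addition. Before that, parasites at 100 cells/well were exposed to compounds for 48 h, anaerobically, at 37 deg C.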
DT40 TDP1 no CPT – qHTS for Inhibitors of human tyrosyl-DNA phosphodiesterase 1 (TDP1): qHTS in cells in absence of CPT | DT40 Tdp1-/- hTDP1 cells, no CPT, ATP luminescence, 48 h | Potency, µM (series often up to 46.2 µM), hits mostly inhibitors | 420,000 compounds, 15% hits | AID 686978, 2013; further: nearly all actives have a fitted effect of over 55% in size
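Camptothecin absent (DMSO only). Human TDP1-complemented DT40 knockout cells, 400 cells/well, 37 °C for minimum 48 hr; ATP measured via CellTiter-Glo, 30 min dark incubation, luminescence.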
IL-1B inflam inh – qHTS for Inhibitors of Inflammasome Signaling: IL-1-beta AlphaLISA Primary Screen | activity change, % at 57.5 µM | 360,000 compounds, 4.7% hits | THP-1 LPS/ATP IL-1B secretion, AlphaLISA, 16 h; stronger effect = lower value; in the data active means activity change below about -50%; inconclusive means mostly about -30% to -49%
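THP-1 cells pretreated 1 hr with compounds (up to 57.5 uM final), then stimulated with LPS (250 ng/mL final) plus ATP (1.25 mM final); secreted IL-1B measured by AlphaLISA after 16 hr, decreased signal indicating inhibition.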
TDP1 inh – qHTS Assay for Inhibitors of Tyrosyl-DNA Phosphodiesterase (TDP1) | 350,000 compounds, 0.28% hits | Tyrosyl-DNA phosphodiesterase 1 (Homo sapiens), Q9NUW8 | recombinant TDP1, AlphaScreen DNA substrate cleavage | Potency, µM (top dose mostly 130 µM), most hits filed as inhibitors; further: nearly all actives have a fitted effect of over 40% in size
Target sequence (Q9NUW8 whole entry, looked up): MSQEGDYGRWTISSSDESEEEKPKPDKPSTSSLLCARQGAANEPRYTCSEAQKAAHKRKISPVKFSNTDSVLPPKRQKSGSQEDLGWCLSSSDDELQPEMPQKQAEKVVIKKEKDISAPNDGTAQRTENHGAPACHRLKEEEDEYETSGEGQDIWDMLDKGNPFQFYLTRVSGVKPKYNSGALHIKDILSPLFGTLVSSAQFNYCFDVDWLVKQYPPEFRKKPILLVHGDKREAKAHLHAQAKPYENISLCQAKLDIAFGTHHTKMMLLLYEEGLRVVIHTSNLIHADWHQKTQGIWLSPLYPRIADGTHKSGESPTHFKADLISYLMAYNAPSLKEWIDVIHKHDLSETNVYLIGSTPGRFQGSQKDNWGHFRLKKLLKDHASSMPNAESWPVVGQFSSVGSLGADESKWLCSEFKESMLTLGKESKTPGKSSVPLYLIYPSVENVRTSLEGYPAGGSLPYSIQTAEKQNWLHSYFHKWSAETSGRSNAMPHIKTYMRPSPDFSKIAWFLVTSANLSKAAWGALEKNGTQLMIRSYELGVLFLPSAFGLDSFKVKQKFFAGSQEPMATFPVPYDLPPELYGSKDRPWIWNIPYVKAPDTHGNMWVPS
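E. coli-derived human Tdp1, 1 nM final. Cpd preinc 15 min RT; substrate 15 nM final, 5 min RT; AS bead mix 10 ug/ml final, 10 min RT. Signal loss = tyrosine-FITC cleavage. No-enzyme wells = max signal.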
TDP1 cell CPT – qHTS for Inhibitors of human tyrosyl-DNA phosphodiesterase 1 (TDP1): qHTS in cells in presence of CPT. chicken DT40 Tdp1-/-;hTDP1 cells + 20 nM CPT, ATP luminescence, 48 h. Potency, µM (highest dose often 46.2 µM), most hits filed as inhibitors. 420,000 compounds, 12% hits; further: nearly all actives have a fitted effect of over 55% in size
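Chicken DT40 Tdp1-/- cells stably complemented with human TDP1 were seeded at 400 cells/well in medium containing 20 nM camptothecin, exposed to pin-transferred compounds, and grown at 37 °C for at least 48 hr. Viability was read as ATP luminescence.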
ELG1 repair inh – qHTS screen for small molecules that inhibit ELG1-dependent DNA repair in human embryonic kidney (HEK293T) cells expressing luciferase-tagged ELG1; HEK293T ELG1-luciferase reporter, luminescence, 16 h; DNA damage induced by 5-fluorouridine; 330,000 compounds, 2.3% hits; Potency, µM (top dose mostly 46.1 µM), most hits filed as inhibitors; AID 504467, 2011; further: nearly all actives have a fitted effect of over 55% in size
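Reporter activity after DNA damage by 5-fluorouridine is monitored. Compound-treated cells incubate 16 hr at 37 °C, then ONE-Glo is added for 30 min before luminescence reading.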
Hits are given with their value; [ ] = another dose, or the depositor's remark. Unless noted, the call rests on the fitted dose curve; in most records, active means well fitted curve in the direction sought with a large enough effect; inconclusive means small, poorly fitted or top-dose-only effect, or another doubt; inactive means no such curve, though single readings can be large; an effect the other way counts as inactive or inconclusive.

What do the screens show for `O=C(Nc1cccc(-c2nc3cccnc3s2)c1)c1cccc(Br)c1`?
DT40 TDP1 no CPT: 8.2µM; TDP1 inh: inactive; TDP1 cell CPT: 8.2µM

Results for CCOC(=O)c1cccc(NC(=O)c2cc3sccc3n2Cc2ccc(Cl)cc2)c1 ?
DT40 TDP1 no CPT: 18µM; TDP1 inh: inactive; TDP1 cell CPT: inconclusive

What do the screens show for `COc1cccc(NC(=O)c2ccc(OC(F)(F)F)cc2)c1`?
Giardia kill: inactive; DT40 TDP1 no CPT: inconclusive; IL-1B inflam inh: inactive; TDP1 inh: inactive; TDP1 cell CPT: inactive; ELG1 repair inh: inconclusive

Results for CCOC(=O)C1CCN(C(=O)CSc2n[nH]c(-c3ccccc3Cl)n2)CC1 ?
DT40 TDP1 no CPT: inconclusive; TDP1 inh: inactive; TDP1 cell CPT: inconclusive

How did CCC1CN(CCNC(=O)c2ccccc2-n2cccn2)Cc2cc(OC)ccc2O1 (centres undefined) do in these assays?
DT40 TDP1 no CPT: inactive; TDP1 cell CPT: inactive[9.04 µM]

Results for Cc1cc(C)cc(C(=O)NCC(=O)OC(C)C(=O)N(C)c2ccccc2)c1 (centres undefined) ?
Giardia kill: inactive; DT40 TDP1 no CPT: inactive; IL-1B inflam inh: inactive; TDP1 inh: inactive; TDP1 cell CPT: inactive; ELG1 repair inh: inactive

Results for COc1cccc(CNC(=O)c2ccc3nc(-c4ccccc4)c(-c4ccccc4)nc3c2)c1OC ?
DT40 TDP1 no CPT: inconclusive; TDP1 inh: inactive; TDP1 cell CPT: 23µM

What do the screens show for `CC(=O)c1cnc2nc(SCc3ccccc3)nn2c1C`?
Giardia kill: inactive; DT40 TDP1 no CPT: inactive; IL-1B inflam inh: inactive; TDP1 cell CPT: inactive; ELG1 repair inh: inconclusive

Results for Clc1cc2nc[nH]c2cc1Cl ?
Giardia kill: inactive; DT40 TDP1 no CPT: inactive; IL-1B inflam inh: inactive; TDP1 cell CPT: inactive; ELG1 repair inh: inactive

What do the screens show for `CCOc1ccc(Nc2nc(Cc3nnc(SCC(=O)c4ccc(C)c(C)c4)o3)cs2)cc1`?
Giardia kill: inactive; DT40 TDP1 no CPT: 16.4µM; IL-1B inflam inh: inactive; TDP1 inh: inactive; TDP1 cell CPT: 29.1µM; ELG1 repair inh: 23.1µM

Results for CCOC(=O)C1CCN(c2c(C(=O)c3ccc(OC)cc3)cnc3ccccc23)CC1 ?
DT40 TDP1 no CPT: 16µM; TDP1 inh: inactive; TDP1 cell CPT: 21µM

What do the screens show for `COc1ccc(C(=O)CC(=O)C(=O)Nc2ccc(Cl)cc2)cc1`?
Giardia kill: inactive; DT40 TDP1 no CPT: 21µM; IL-1B inflam inh: inactive; TDP1 cell CPT: inconclusive; ELG1 repair inh: inconclusive

What do the screens show for `CCCNC(=O)C1(C)CCCN(C(=O)COc2ccc(C(C)(C)C)cc2)C1` (centres undefined)?
DT40 TDP1 no CPT: 16.4µM; IL-1B inflam inh: inactive; TDP1 cell CPT: 29.1µM

Results for Cn1nnnc1SCc1ccc(C(=O)Nc2ccccc2F)cc1 ?
Giardia kill: inactive; DT40 TDP1 no CPT: inactive; IL-1B inflam inh: inactive; TDP1 inh: inactive; TDP1 cell CPT: inactive; ELG1 repair inh: inconclusive

What do the screens show for `CCN1C(=O)N[C@H](c2ccc(Br)cc2)C(C(C)=O)=C1C`?
Giardia kill: inactive; DT40 TDP1 no CPT: 16µM; IL-1B inflam inh: inactive; TDP1 inh: inactive; TDP1 cell CPT: 21µM; ELG1 repair inh: inactive

How did COc1cc(N/N=C(\C)c2ccc(N)cc2)nc(-c2ccccc2)n1 do in these assays?
Giardia kill: inactive; DT40 TDP1 no CPT: 18µM; IL-1B inflam inh: inconclusive; TDP1 inh: inactive; TDP1 cell CPT: 23µM; ELG1 repair inh: inconclusive
